Pf Dd2 inh: qHTS Primary assay for Inhibitors of Plasmodium falciparum Dd2 growth in vitro; P. falciparum Dd2 growth, SYBR Green, 72 h; Potency, µM (titrated, usually from 28.9 µM), without a hit: at the highest dose activity, negative = inhibition, most hits filed as inhibitors; hit rate 4.3% among 120,000; AID 1347417, 2020; active = well fitted inhibition curve with a large enough effect;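 note: plate controls were DMSO vehicle for no effect and reference drug for full effect; nearly all actives have a fitted effect of over 65% in size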
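Readout: SYBR Green fluorescence, 485 nm excitation, 535 nm emission, after ~16 h lysis at 37C. Before that, Dd2-infected red cells (2.5% hematocrit) grew 72 h with compound, 29 uM top final concentration.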
* marks the source's active call; other numbers are inactive results; [ ] = dose if it differs, or a comment. Only a selection was taken, and hits are over-represented in it overall. Potency is the fitted concentration of half-maximal effect.

How did CC(=O)NCC(=O)N1Cc2ccccc2CC2(CCCN2Cc2ccccc2)C1 (stereo not given) do in these assays?
Pf Dd2 inh: -16.9%

Results for COC(=O)c1c(NC(=O)c2cccc(OC)c2)sc2c1CCC(C(C)(C)C)C2 (stereo not given) ?
Pf Dd2 inh: -4.4%

Results for CN(C)[C@@H]1CN(C(=O)c2ccsc2)CC[C@]1(O)c1ccccc1 ?
Pf Dd2 inh: inactive[5.79 µM]

How did C=CCNC(=O)c1coc(COc2ccc3c(c2)C(c2ccc(C)cc2)N(C(=O)C2CC2)CC3)n1 (stereo not given) do in these assays?
Pf Dd2 inh: -14.4%

What do the screens show for `COC(=O)c1cc2n(n1)CCCN(C(=O)c1ccc(OC)nc1OC)C2`?
Pf Dd2 inh: -1.2%

How did CCCc1noc(-c2cn(C3CCN(C(=O)c4cccc(N(C)C)c4)CC3)nn2)n1 do in these assays?
Pf Dd2 inh: 3.55µM*

Results for O=c1[nH]nc2n1CCN(Cc1ccc(F)c(Br)c1)CC2 ?
Pf Dd2 inh: inactive

What do the screens show for `CN1CCN(c2nc3c(c(=O)[nH]2)CCN(Cc2cccn2C)CC3)CC1`?
Pf Dd2 inh: 54.9%[5.79 µM]

What do the screens show for `COc1cc(CN2C[C@@H]3C(=O)N(CCCN4CCCC4=O)C(=O)[C@@H]3C2)cc(OC)c1OC`?
Pf Dd2 inh: 85.0%

Results for CCN(C(=O)c1cc2c(=O)oc3ccccc3c2s1)c1cccc(C(F)(F)F)c1 ?
Pf Dd2 inh: -4.2%

Results for CC(C)NC[C@H]1O[C@@H]2C[C@@H](CC(=O)N3CCOCC3)O[C@@H]2[C@@H]1O ?
Pf Dd2 inh: 23.3%[44.1 µM]

Results for COc1ccc(C)cc1NC(=O)c1ccc2c(SCC(=O)O)c3c(nc2c1)CCCC3 ?
Pf Dd2 inh: -29.1%

How did COc1ccc(-c2cc(N3CCCN(C(=O)C4CCN(C(=O)c5ccccc5)CC4)CC3)n[nH]2)cc1 do in these assays?
Pf Dd2 inh: inactive

What do the screens show for `CC(C)NC(=O)C[C@@H]1C[C@H]2O[C@H](CNC3CCC(F)(F)CC3)[C@@H](O)[C@H]2O1`?
Pf Dd2 inh: 30.7%[44.1 µM]

Results for CCOc1ccc(NC(=O)CC2Nc3cccc4cccc(c34)NC2=O)cc1 (stereo not given) ?
Pf Dd2 inh: 7.7%

What do the screens show for `COc1ccc2[nH]c3c(c2c1)CCNC31CCN(C(=O)C2CCN2C2CCCCC2)CC1` (stereo not given)?
Pf Dd2 inh: 12.6µM*

What do the screens show for `CC(C)(C)OC(=O)N1CCC(c2c(C(=O)NCCN3CCC(Cc4ccccc4)CC3)cnn2-c2ccccc2)CC1`?
Pf Dd2 inh: 2.82µM*

How did Cc1ccc(/C=C/c2onc(C)c2S(=O)(=O)N2CCC(C(=O)N3CCN(c4cc(C)ccc4C)CC3)CC2)cc1 do in these assays?
Pf Dd2 inh: 8.91µM*

What do the screens show for `COc1ccc(-c2cnc3n[nH]c(-c4ccc(F)cc4C)c3n2)cn1`?
Pf Dd2 inh: inactive

What do the screens show for `CCc1nc2c(c(-c3ccc(Cl)cc3)n1)CN(C(=O)c1ccc(F)cc1)CC2`?
Pf Dd2 inh: -3.8%

What do the screens show for `COc1ccc(Nc2cnc3ccc(-c4ccc(OC)c(OC)c4)nn23)cn1`?
Pf Dd2 inh: inactive

How did Cc1ccccc1Cn1cc(-c2ccncc2)cc1C(=O)N1CCCC(C)C1 (stereo not given) do in these assays?
Pf Dd2 inh: 10µM*

Results for COc1ccc(CN2CCN3C(=O)N(Cc4ccc(OC)cc4)C[C@H]3C2)cc1 ?
Pf Dd2 inh: -6.3%[44.1 µM]

How did COc1cccc(N2CCN(C(=O)c3cnn(C(C)(C)C)c3C3CCN(C(=O)OC(C)(C)C)CC3)CC2)c1 do in these assays?
Pf Dd2 inh: 12.6µM*

How did COc1cc(OC)c(N(C)C(=O)CSc2c3c(nc4ccc(Cl)cc24)CCCC3)cc1Cl do in these assays?
Pf Dd2 inh: 11.2µM*

Results for CCN1CCC(N(Cc2ccc(F)cc2)C(=O)Nc2cccc(C(F)(F)F)c2)CC1 ?
Pf Dd2 inh: 12.6µM*

What do the screens show for `COc1cc(O)ccc1CN1CCn2nnc(CCC(=O)N3CCCC3)c2C1`?
Pf Dd2 inh: -16.6%

What do the screens show for `CCc1ccc(NC(=O)Cn2c(-c3ccc(Cl)cc3)nc(C)c(CCO)c2=O)cc1`?
Pf Dd2 inh: -11.7%

What do the screens show for `COc1ccc(CN2CCC(O)(c3csc(CN4CCN(C)CC4)n3)CC2)cc1`?
Pf Dd2 inh: inactive

Results for O=C(NCc1nnc2n1C(C(=O)NCc1ccc(F)cc1)CC2)c1ccc(Cl)cc1Cl (stereo not given) ?
Pf Dd2 inh: 10.2%

How did Cc1ccc(NC(=O)/C=C/c2ccccc2Cl)cc1Cl do in these assays?
Pf Dd2 inh: 2.82µM*

Screening results (PubChem BioAssay)
